Source: PubChem BioAssay (several laboratories)
TNAP act mid DEA: human TNAP activation, intermediate phosphate acceptor; P05186; purified TNAP, CDP-star luminescence, 100 mM DEA, 30 min; stronger effect = higher value; scale: 0 levamisole-inhibited, 1 vehicle-only enzyme; activation factor at 20 µM; 64,000 tested, under 10 active; AID 813;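 active = activation factor of at least 2 at 20 µM, relative to controls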
HePTP inhibitor: inhibitors of human HePTP phosphatase. 110,000 compounds, 0.64% hits. inhibition, % at 20 µM. P35236. recombinant HePTP phosphatase activity, OD absorbance; in the data active = inhibition above about 50%
Target sequence (P35236 whole entry, looked up): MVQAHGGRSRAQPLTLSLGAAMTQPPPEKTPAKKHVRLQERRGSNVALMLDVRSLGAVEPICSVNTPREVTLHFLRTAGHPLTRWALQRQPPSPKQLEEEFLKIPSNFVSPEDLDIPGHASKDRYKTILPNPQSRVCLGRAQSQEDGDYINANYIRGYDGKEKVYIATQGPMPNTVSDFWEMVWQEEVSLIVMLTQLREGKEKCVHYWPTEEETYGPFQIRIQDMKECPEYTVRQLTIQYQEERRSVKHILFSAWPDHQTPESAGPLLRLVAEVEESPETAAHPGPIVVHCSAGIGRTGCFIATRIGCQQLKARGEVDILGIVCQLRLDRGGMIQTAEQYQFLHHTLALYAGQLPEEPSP
Ecoli WT expand: E. coli BW25113 growth inhibition, expanded screen | growth inhibition, % at 100 µM | AID 710 | OD600 absorbance | 98,000 compounds, 0.15% hits;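 active = growth inhibition above about 50% at one test dose, limit read from the data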;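 also: growth measured after 20 h incubation at 37 °C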
PLAP activator: activates human placental alkaline phosphatase; activation fold at 20 µM; AID 696; purified PLAP enzyme, luminescent substrate read-out; stronger effect = higher value; 96,000 compounds, 1.2% hits; in the data active = activation fold above about 2
Hits are given with their value. Rows were chosen to be rich in hits. Some 1.3% of all compounds tested hit in one or more screens of this group.

What do the screens show for `Nc1c(C(=O)NCCN2CCOCC2)c2nc3ccccc3nc2n1-c1cccc(F)c1`?
TNAP act mid DEA: inactive; HePTP inhibitor: inactive; Ecoli WT expand: inactive; PLAP activator: 2

What do the screens show for `O=C(NCc1ccco1)c1cc2nc(-c3cccs3)cc(C(F)(F)F)n2n1`?
TNAP act mid DEA: inactive; HePTP inhibitor: inactive; Ecoli WT expand: inactive; PLAP activator: inactive

Results for CC1=NN(c2nc(C)cc(C)n2)C(=O)C1CCC(C)C (configuration not stated) ?
Ecoli WT expand: inactive; PLAP activator: 2.3

How did Cc1cc(C(=O)NNC(=S)NCC2CCCO2)cs1 (configuration not stated) do in these assays?
Ecoli WT expand: inactive; PLAP activator: 2.2

Results for Cc1ccc(C(=O)NC(=S)NCC2CCCO2)cc1 (configuration not stated) ?
Ecoli WT expand: inactive; PLAP activator: inactive

How did Cc1ccc(-n2c(Cc3ccccc3)nnc2SCC(=O)NNC(=O)Cc2ccccc2)cc1 do in these assays?
Ecoli WT expand: inactive; PLAP activator: 2.8

What do the screens show for `CCOc1ccc(NC(=O)c2cccc(Oc3ccccc3)c2)c([N+](=O)[O-])c1`?
HePTP inhibitor: inactive

What do the screens show for `CCCn1c(Cc2ccccc2)n[nH]c1=S`?
Ecoli WT expand: inactive; PLAP activator: inactive

Results for CC(C)CC(=O)N1CCC(O)(CS(=O)(=O)Cc2ccccc2Cl)CC1 ?
Ecoli WT expand: inactive; PLAP activator: inactive

How did COc1ccc(CCNc2ccncn2)cc1OC do in these assays?
Ecoli WT expand: inactive; PLAP activator: inactive

Results for CCOC(=O)CCc1c(C)nc2c(c(C)nn2C(C)(C)C)c1C ?
TNAP act mid DEA: inactive; HePTP inhibitor: inactive; Ecoli WT expand: inactive; PLAP activator: inactive

How did CCCCCCCCC[n+]1cccc2c3ccccc3ccc21 do in these assays?
Ecoli WT expand: 70; PLAP activator: inactive

What do the screens show for `CCOC(=O)N1CCN(C(=O)CN(c2cccc(C)c2)S(=O)(=O)c2ccc(C)cc2)CC1`?
TNAP act mid DEA: inactive; HePTP inhibitor: inactive; Ecoli WT expand: inactive; PLAP activator: inactive

What do the screens show for `CC(C(=O)Nc1nc2ccccc2[nH]1)N1C(=O)C2CC=CCC2C1=O` (configuration not stated)?
TNAP act mid DEA: inactive; HePTP inhibitor: inactive; Ecoli WT expand: inactive; PLAP activator: 2

Results for CSCCC(/C(O)=C(\C#N)c1nc2ccccc2[nH]1)N1C(=O)c2ccccc2C1=O (configuration not stated) ?
TNAP act mid DEA: inactive; HePTP inhibitor: inactive; Ecoli WT expand: inactive; PLAP activator: 2

What do the screens show for `CNC(=S)NNC(=O)Cc1ccc(OC)c(OC)c1`?
Ecoli WT expand: inactive; PLAP activator: 2.1

What do the screens show for `COc1ccc(CC(=O)Nc2ccc3c(c2)CCC3)cc1OC`?
Ecoli WT expand: inactive; PLAP activator: 2.1

Results for CC(=O)Nc1c(Br)cc(C23CC4CC(CC(C4)C2)C3)cc1Br ?
HePTP inhibitor: inactive

How did CCOC(=O)c1cnc(Nc2nc3ccccc3o2)nc1CN1CCN(C)CC1 do in these assays?
Ecoli WT expand: inactive; PLAP activator: 2

What do the screens show for `Cc1ccc2nc(Nc3nc(CSc4nnnn4-c4ccccc4)cc(=O)[nH]3)nc(C)c2c1`?
Ecoli WT expand: inactive; PLAP activator: 2.8

How did CC1(C)CC(NC(=O)c2cccc(Cl)c2)CC(C)(C)N1 do in these assays?
HePTP inhibitor: 102

What do the screens show for `COc1ccc(N2CCN(CC(O)COc3ccc4c(c3)CCC4)CC2)cc1` (configuration not stated)?
Ecoli WT expand: inactive; PLAP activator: 2

Results for O=C1N=c2ccccc2=C1c1sc(=O)n(-c2cccc(O)c2)c1O ?
HePTP inhibitor: inactive

How did Cc1cccc(C(=O)NC2CC(C)(C)NC(C)(C)C2)c1 do in these assays?
TNAP act mid DEA: inactive; HePTP inhibitor: inactive; Ecoli WT expand: inactive; PLAP activator: inactive

How did O=C(Nc1nc2ccccc2n1CCN1CCCC1)C1CCCCC1 do in these assays?
TNAP act mid DEA: inactive; HePTP inhibitor: inactive; Ecoli WT expand: inactive; PLAP activator: 2.6

How did COc1ccc(Cc2c(N)nc(N)nc2N)cc1 do in these assays?
Ecoli WT expand: inactive; PLAP activator: inactive

Results for O=C1c2ccccc2C(=O)N1c1ccc2nc(SCc3ccccc3)sc2c1 ?
HePTP inhibitor: inactive

What do the screens show for `Nn1c(-c2ccco2)n[nH]c1=S`?
TNAP act mid DEA: inactive; HePTP inhibitor: inactive; Ecoli WT expand: inactive; PLAP activator: inactive

How did COC(=O)C1=C(C)NC2=C(C(=O)c3ccccc32)C1c1ccc(Br)o1 (configuration not stated) do in these assays?
HePTP inhibitor: inactive

What do the screens show for `Nc1nonc1C(=O)OCc1ccccc1`?
HePTP inhibitor: inactive

What do the screens show for `OCCNc1ncnc2c1c(-c1ccccc1)c(-c1ccccc1)n2Cc1ccco1`?
TNAP act mid DEA: inactive; Ecoli WT expand: inactive; PLAP activator: 2

What do the screens show for `CCC1=NN(C(=O)c2ccc(OC)cc2)C(O)(c2ccncc2)C1` (configuration not stated)?
HePTP inhibitor: 104

Results for CCC(=O)N1CCc2cc(S(=O)(=O)NCCCN3CCN(Cc4ccccc4)CC3)ccc21 ?
TNAP act mid DEA: inactive; HePTP inhibitor: inactive; Ecoli WT expand: inactive; PLAP activator: 2

What do the screens show for `O=C(N/N=C/c1ccc(-c2ccc(S(=O)(=O)Nc3ncccn3)cc2)o1)c1cc2ccccc2cc1O`?
Ecoli WT expand: inactive; PLAP activator: inactive

How did CC(C)Oc1ccc(Cc2cnc(N)nc2N)cc1 do in these assays?
HePTP inhibitor: inactive; Ecoli WT expand: 71.0; PLAP activator: inactive

How did O=c1oc(Nc2cccc(F)c2)nc2ccccc12 do in these assays?
Ecoli WT expand: inactive; PLAP activator: inactive

Results for Cc1ccc(CSc2nc3ccncc3[nH]2)cc1 ?
Ecoli WT expand: inactive; PLAP activator: 2.7

Results for CCn1c(SCC(=O)Nc2cc(C)on2)nnc1-c1ccc(S(=O)(=O)N2CCN(C)CC2)cc1 ?
Ecoli WT expand: inactive; PLAP activator: 2

Results for O=C1NC(=O)C(=Cc2ccc(-c3cc(Cl)c([N+](=O)[O-])cc3Cl)o2)C(=O)N1 ?
HePTP inhibitor: inactive

Results for CCn1c(COc2cccc3ccccc23)nnc1SCC(=O)OC1CCCCC1 ?
Ecoli WT expand: inactive; PLAP activator: 2.5

Results for COC(=O)C(NC(C)=O)(Nc1ccc(Br)cc1)C(=O)OC ?
TNAP act mid DEA: inactive; HePTP inhibitor: inactive; Ecoli WT expand: inactive; PLAP activator: inactive

Results for O=C(Nc1ccccc1C(=O)O)c1ccc2c(c1)C(=O)N(C1CCCCC1)C2=O ?
HePTP inhibitor: 101

What do the screens show for `O=C(CCNS(=O)(=O)c1ccc(Cl)cc1)NCc1ccccn1`?
TNAP act mid DEA: inactive; HePTP inhibitor: inactive; Ecoli WT expand: inactive; PLAP activator: inactive

Results for O=C1C2CC=CCC2C(=O)N1c1ncn[nH]1 (configuration not stated) ?
Ecoli WT expand: inactive; PLAP activator: 2.6

How did O=C1NN(c2ccc(F)c(Cl)c2)C(=O)/C1=C\c1ccc(-c2cccc(C(=O)O)c2)o1 do in these assays?
HePTP inhibitor: inactive
